Results reported in PubChem BioAssay (NCATS).
Unmarked numbers belong to inactive results. No rule for the calls is given here.

test system: HIV-1 nucleocapsid protein NCp7 (binding to TG oligonucleotide); assay: HIV Nucleocapsid (AID 346); details: HIV-1 NC / fluorescein-TGTGTGTG probe, fluorescence polarization;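 also: potency is for inhibitors that block NC binding and lower polarization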
Outline: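 10 nM TG4xF probe with 100 nM nucleocapsid protein in high-salt Hepes pH 7.5 (250mM NaCl) containing 1uM ZnCl2 and reducing agents. Compound inhibition of binding was read as fluorescein polarization after 1 hr at room temperature.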
Potency is read from the fitted curve at half-maximal effect.

Row | SMILES | Potency
1 | COc1ccc(-c2nc3cnc(N(C)C)nc3n(C)c2=O)cc1 | > 4 µM
2 | N#CCCn1c(=O)c(-c2ccc(Cl)cc2)nc2cnc(Nc3ccccc3)nc21 | > 20 µM
3 | c1ccc(Nc2ncncc2-c2ccoc2)cc1 | > 20 µM
4 | FC(F)(F)c1ccccc1-c1cncnc1NCCc1cnc[nH]1 | > 20 µM
5 | COC(=O)N1CCC2(CCN(Cc3ccccc3)CC2)CC1 | > 20 µM
6 | Fc1ccc(Nc2nc(-c3ccoc3)nc3ccccc23)cc1 | > 20 µM
7 | COc1ccccc1CNc1ncnc2ccc(-c3ccccc3OC)cc12 | > 20 µM
8 | c1ccc(-c2cccc(N3CCCC4(CCNCC4)C3)c2)cc1 | > 20 µM
9 | COCCNc1nc(-c2ccccc2C)nc2ccccc12 | > 20 µM
10 | CC(C)CN1CC[C@@]2(CCCN(C(=O)c3cc(C(F)(F)F)cc(C(F)(F)F)c3)C2)C1 | > 20 µM
11 | CC(=O)NCCNc1nc(-c2cccnc2)nc2ccccc12 | > 20 µM
12 | COCCn1c(=O)c(-c2cccs2)nc2cnc(OC)nc21 | > 20 µM
13 | Cn1cccc1C(=O)N1CCC2(CCCN(c3ccncc3)C2)CC1 | > 20 µM
14 | CN1CCN(c2ncc3nc(-c4cc(F)cc(F)c4)c(=O)n(Cc4cccs4)c3n2)CC1 | > 20 µM
15 | Cc1cccc(CNc2cc(-c3cccnc3)ncn2)c1 | > 20 µM
16 | CC(=O)N1CCC[C@@]2(CCN(C(c3ccccc3)c3ccccc3)C2)C1 | > 20 µM
17 | COc1ccccc1CN1CCCC2(CCN(C(=O)c3ccco3)CC2)C1 | > 20 µM
18 | FC(F)(F)c1ccccc1-c1nccc(NCc2ccccc2)n1 | > 20 µM
19 | O=C(c1cccc(F)c1)N1CCC2(CC1)CN(C(c1ccccc1)c1ccccc1)C2 | > 20 µM
20 | CC(=O)NCCNc1ncnc2ccc(-c3ccc(C(=O)N(C)C)cc3)cc12 | > 20 µM

Row | SMILES | Potency
21 | COCCn1c(=O)c(-c2ccc(Cl)cc2)nc2cnc(OCc3ccccc3)nc21 | > 20 µM
22 | N#Cc1ccc(CN2CCC3(CC2)CCN(S(=O)(=O)c2ccccc2)CC3)cc1 | > 20 µM
23 | O=C(Nc1cccc(F)c1)N1CC2(CCN(C(=O)c3ccncc3)CC2)C1 | > 20 µM
24 | CCNc1ncc2nc(-c3ccc(F)cc3)c(=O)n(Cc3ccc(F)cc3)c2n1 | > 20 µM
25 | Cc1cccc(CNc2ccnc(-c3cccc(C#N)c3)n2)c1 | > 20 µM
26 | O=C(c1cnccn1)N1CCC2(CC1)CN(c1ccccn1)C2 | > 20 µM
27 | O=c1c(CCc2ccccc2)nc2cncnc2n1C1CC1 | > 20 µM
28 | CN1CCN(c2ncc3nc(-c4cc(F)cc(F)c4)c(=O)n(C4CC4)c3n2)CC1 | > 20 µM
29 | c1ccc2c(N3CCNCC3)nc(-c3ccc4c(c3)OCO4)nc2c1 | > 20 µM
30 | CCNc1ncc2nc(-c3cccs3)c(=O)n(C[C@H]3CCCO3)c2n1 | > 20 µM
31 | Cc1cccc(CNc2ncncc2-c2ccc3c(c2)OCO3)c1 | > 20 µM
32 | CN(C)C(=O)c1ccc(-c2nc(Nc3ccc(F)cc3)c3ccccc3n2)cc1 | > 20 µM
33 | N#Cc1cccc(NC(=O)N2CCCC3(CCN(C(=O)c4cccc(F)c4)CC3)C2)c1 | > 20 µM
34 | Cc1nc2cnc(Oc3ccccc3)nc2n(C2CC2)c1=O | > 20 µM
35 | FC(F)(F)c1ccccc1-c1ccc2ncnc(NCc3cccnc3)c2c1 | > 20 µM
36 | COc1ccc(Oc2ncc3nc(-c4cccs4)c(=O)n(Cc4cccc(OC)c4)c3n2)cc1 | > 20 µM
37 | CN(Cc1ccco1)c1ncnc2ccc(-c3ccccc3C#N)cc12 | > 20 µM
38 | COc1ccccc1CNc1ncncc1-c1ccccc1CN(C)C | > 20 µM
39 | COc1ccccc1CNc1ncnc2ccc(-c3cccc(NS(C)(=O)=O)c3)cc12 | > 20 µM
40 | O=C(c1cccc(F)c1)N1CCC2(CC1)CN(c1ccc(-c3ccccc3)cc1)C2 | > 20 µM
